Each structure is given as a SMILES string. Records with an inconclusive call do not appear. Where a call stands in place of a potency, no number is given. Unmarked numbers belong to inactive results. Active and inactive are the calls of the source. Calls come from the whole dose curve; as a rule, active = well fitted inhibition curve with a large enough effect in the repeat runs; inconclusive = weak or mixed curves; inactive = no such curve, though single readings can be large or run the other way.

The target of this assay is Aromatase (Homo sapiens) (UniProt P11511). In words: qHTS assay to identify aromatase inhibitors (AID 743083). Note: nearly all actives have a fitted effect of over 55% in size. The note with it: MCF-7 aro ERE, testosterone-driven ERE luciferase, 24 h; series mostly up to 70.3 µM.
Chain of Aromatase (Homo sapiens) (P11511 whole entry, looked up): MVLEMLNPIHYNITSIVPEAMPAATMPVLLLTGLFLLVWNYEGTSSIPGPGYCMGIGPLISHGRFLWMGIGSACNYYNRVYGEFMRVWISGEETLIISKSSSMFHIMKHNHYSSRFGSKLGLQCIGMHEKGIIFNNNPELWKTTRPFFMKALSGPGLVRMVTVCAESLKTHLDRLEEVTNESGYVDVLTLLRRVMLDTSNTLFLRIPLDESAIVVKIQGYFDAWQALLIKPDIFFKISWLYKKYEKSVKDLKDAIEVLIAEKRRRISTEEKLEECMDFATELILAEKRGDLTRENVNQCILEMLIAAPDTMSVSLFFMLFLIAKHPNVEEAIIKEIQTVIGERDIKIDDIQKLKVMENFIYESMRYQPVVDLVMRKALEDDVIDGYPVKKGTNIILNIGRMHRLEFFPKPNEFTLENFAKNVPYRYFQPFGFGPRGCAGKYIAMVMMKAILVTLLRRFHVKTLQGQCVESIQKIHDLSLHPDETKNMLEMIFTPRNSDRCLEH
`COC(=O)/C=C(\C)CCC=C(C)C`: the Potency entry is “inactive”.
For `CNC(C)=O`, the Potency entry is “inactive”.
On the same count and under the same terms, then `CC(=O)c1ccc2ccc3ccccc3c2c1`, with “inactive”.
Same read-out and setting: then `CCN1CCN(C(=O)N[C@@H](C(=O)N[C@@H]2C(=O)N3[C@@H]2SC(C)(C)[C@H]3C(=O)O)c2ccccc2)C(=O)C1=O`, with “inactive”; and `Cc1ccc(O)c([N+](=O)[O-])c1`, with “inactive”; and `CC(C)(C)C(=O)CC(=O)C(C)(C)C`, with “inactive”.
Still for that read-out and setting: next, `CC(=O)Nc1ccc(OCCOCCOc2ccc(NC(C)=O)cc2)cc1`: “inactive”; `Cc1ccc(NC(N)=O)cc1`: “inactive”.
For `CC(C)(C)c1ccc(N)cc1`, the Potency result is “inactive”.
Still for that read-out and setting: next, `NS(=O)(=O)c1cc2c(cc1C(F)(F)F)NCNS2(=O)=O`: “inactive”.
The same measure, in the same setting: then `Clc1cc(Cl)c(Cl)c(Cl)c1Cl`, with “inactive”; and `CC(CC(=O)Cl)CC(C)(C)C` (configuration not stated), with “inactive”.
`NNC(=O)CCCCC(=O)NN`: the Potency entry is “inactive”.
The same measure, in the same setting: then `COCCCOc1cc(C[C@@H](C[C@H](N)[C@@H](O)C[C@H](C(=O)NCC(C)(C)C(N)=O)C(C)C)C(C)C)ccc1OC`, with “inactive”; and `CCCCS`, with “inactive”.
Still for that read-out and setting: then `C[Si](C)(C)O[Si](O)(O)O`, with “inactive”.
On the same count and under the same terms, next, `C/C=C(\C)C=O`: “inactive”.
Take `O=C(O)Cc1c(Cl)ccc(Cl)c1Cl`: the Potency entry was “inactive”.
Still for that read-out and setting: next, `CCCCCCCCCCCBr`: “inactive”; `CCc1ccc(CC)cc1`: “inactive”.
For the molecule `CCCCCCCCCCCCCCCCN(C)C`, the activity, negative = inhibition is 3.06% [at 8.47 µM].
Take `CC(C)(O)c1ccc(C(C)(C)O)cc1`: the Potency entry was “inactive”.
The same measure, in the same setting: next, `O=C(OOC(=O)c1ccccc1)c1ccccc1`: “inactive”; `Cc1cc(C)c(C)c(C)c1`: “inactive”; `CCO[Si](CC(C)C)(OCC)OCC`: “inactive”.
Regarding `CC(CN1CC(=O)NC(=O)C1)N1CC(=O)NC(=O)C1` (configuration not stated), the Potency result is “inactive”.
The same measure, in the same setting: then `Cc1ccc(Br)cc1`, with “inactive”; and `CC(=O)OC/C=C(/C)CCC=C(C)C`, with “inactive”.
Still for that read-out and setting: then `CCCCCCCCCCCCCCBr`, with “inactive”.
Still for that read-out and setting: next, `C[C@@H]1CC[C@@]2(OC1)O[C@H]1C[C@H]3[C@@H]4CC[C@H]5C[C@@H](O)CC[C@]5(C)[C@H]4CC(=O)[C@]3(C)[C@H]1[C@@H]2C`: “inactive”; `C=COCCCCO`: “inactive”.
`CN(C)c1ccncc1`: the Potency result was “inactive”.
The same measure, in the same setting: next, `Cc1cc(C)c(N)c(Cl)c1`: “inactive”.
Same read-out and setting: next, `CC(C)CC(O)Cc1ccccc1` (configuration not stated): “inactive”.
The same measure, in the same setting: next, `O=C(O)/C=C(\CC(=O)O)C(=O)O`: “inactive”.
On to `COCc1nnc(-c2ccc[n+]([O-])c2)n1-c1c(Cl)c(Cl)cc2[nH]c(=O)c(=O)[nH]c12`, for which the Potency entry was “inactive”.
On the same count and under the same terms, next, `Cc1ccc(N)nc1`: “inactive”.
